Assay outcomes (PubChem)
Vc quorum ag: inducers of Vibrio cholerae quorum light production without autoinducers, primary screen, BH1578 luxS cqsA deficient, single point. V. cholerae BH1578 lux reporter, luminescence, 6 h. activation, % at 18.7 µM. hit rate 0.16% among 350,000; in the data active = activation mostly above about 9.7%, no sharp cut-off
FBA Mtb inh: Mtb FBA enzyme inhibitors, primary screen, biochemical, fluorescence, strain H37Rv; hit rate 2.3% among 360,000; inhibition, % at 1 µM; purified M. tuberculosis FBA, fluorescence read-out;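 note: 0% = vehicle and 100% = reference inhibitor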
GDH-TPI counter-1: GDH-TPI coupling enzyme inhibitors, primary screen, artefact control for M. tuberculosis FBA inhibitor project, biochemical, absorbance, full deck; GDH-TPI coupled enzyme counterscreen, NADH absorbance; inhibition, % at 4.8 µM; hit rate 1.2% among 360,000; in the data active = inhibition above about 30%;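 note: 0% = DMSO wells and 100% = wells lacking the enzyme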
3CLpro inhibitor: SARS-CoV 3CLpro protease inhibitors, primary screen, biochemical, quenched FRET; Replicase polyprotein 1ab (Severe acute respiratory syndrome coronavirus), P0C6X7; recombinant SARS-CoV 3CLpro, quenched FRET peptide cleavage; inhibition, % at 6 µM; hit rate 0.14% among 290,000; AID 1706, 2009; in the data active = inhibition above about 12%
PrPC TRFRET: inhibitors of human cell surface prion protein PrPC, primary screen, cell-based, TR-FRET; TR-FRET read-out; inhibition, % at 13.8 µM; hit rate 0.43% among 370,000; Major prion protein (Homo sapiens), P04156; in the data active = inhibition above about 24%; note: 0% = median of the test wells and 100% = reference compound wells
Mtb FBA inh conf: M. tuberculosis aldolase blockers, biochemical, fluorescence, strain H37Rv, confirmation; AID 651616, 2012; inhibition, % at 1 µM; hit rate 78% among 5,600; purified M. tuberculosis FBA, fluorescence read-out; shares compounds with FBA Mtb inh;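 note: 0% = vehicle wells and 100% = reference inhibitor wells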
GDH-TPI counter-2: GDH-TPI coupling enzyme inhibitors, artefact control for M. tuberculosis FBA inhibitor project, biochemical, fluorescence, high throughput. shares compounds with FBA Mtb inh. GDH-TPI coupled enzyme counterscreen. inhibition, % at 1 µM. hit rate 81% among 5,600. AID 652141, 2013; in the data active = inhibition above about 10%
PrPC confirm: confirmation of inhibitors of cell surface human prion protein, confirmation, cell-based, TR-FRET | shares compounds with PrPC TRFRET | cell surface PrPC level | inhibition, % at 13.8 µM | hit rate 65% among 1,500 | AID 743200, 2013; in the data active = inhibition above about 25%
LD9 tox: cytotoxicity in LD9 cells, cytotoxicity control for cell surface PrPc inhibitor project, cell-based, luminescence, high throughput; shares compounds with PrPC TRFRET; luminescence viability; inhibition, % at 13.8 µM; hit rate 29% among 1,500; AID 743201, 2013; in the data active = inhibition above about 9.5%
* hit, by the source's call; i = inactive; . = not tested or not shown; + = active, no number; ! = not active in a repeat. This is a sample that favours compounds with a hit; in the whole collection about 3.9% have one here. Cut-off read from the data, not from the text of the source, unless noted: active = inhibition above about 27%; inactive = the rest.

SMILES	Vc quorum ag	FBA Mtb inh	GDH-TPI counter-1	3CLpro inhibitor	PrPC TRFRET	PrPC confirm	LD9 tox	others
CCc1cc2c(=O)c(-c3ccc4c(c3)OCCO4)c(C)oc2cc1OS(C)(=O)=O	4	-2	1	5	31*	40*	5
COc1ccc(OC)c(C2C(C(N)=O)=C(C)Nc3nc(-c4cccc(Cl)c4)nn32)c1 (centres undefined)	i	2	-4	2	42*	34*	0
COc1cnc(-c2ccccn2)nc1N(C)C	0	5	2	-2	26*	27*	1
CCC1(C)Cc2ccccc2-c2nc(NN)[nH]c(=O)c21 (centres undefined)	i	25	16	-1	3	.	.
CC1CCc2cc(F)cc3c(O)c(C(=O)NCC4CCCO4)c(=O)n1c23 (centres undefined)	i	-3	11	-1	31*	40*	-5
COc1ccc(C(=O)NNC(=O)CSc2nc(C(C)C)nc3ccccc23)cc1	0	-2	-1	-1	81*	101*	-17
O=C(c1ccsc1)N1CCCC(N2CCOCC2)C1 (centres undefined)	0	-2	8	-5	-4	.	.
CC1CC(C)(O)CC(C(O)CC2CC(=O)NC(=O)C2)C1=O (centres undefined)	i	1	7	.	83*	97*	36*
COc1ccc(OC)c(/C=N\NC(=O)c2cc3c(ccc4ccccc43)o2)c1	-1	7	24	0	-3	.	.
CC1CC(=O)C2=C(C1)Nc1ncnn1C2c1ccccc1 (centres undefined)	i	1	7	-1	2	.	.
CCn1cc(/C=C(\NC(=O)c2ccccc2Cl)C(=O)NCCN2CCOCC2)c2ccccc21	1	-5	22	-1	-6	.	.
COC(=O)[C@]12C[C@H](CC(=O)N3CCN(C(=O)C4CC4)CC3)C(=O)N(Cc3ccccc3)C1=C[C@H](C1CCCC1)O[C@@H]2C	.	.	.	.	0	.	.
CCOC(=O)CCCC(=O)N1CCOCCOCCOCC1	-1	-1	-1	8	1	.	.
Nc1ccc2cc3[nH]c4cc(N)ccc4c3nc2c1	.	14	19	.	27*	11	31*
Cc1c(C(=O)N2CCCCC2C)sc2ncnc(N3CCc4ccccc4C3)c12 (centres undefined)	i	-3	11	2	2	.	.
COC(=O)c1cc(C)sc1NC(=O)C1CC=CCC1C(=O)O (centres undefined)	i	-4	-7	-7	35*	44*	-3
O=C(/C=C/[C@H]1O[C@@H](n2ccc(=O)[nH]c2=O)[C@H](O)[C@@H]1O)NCc1cccs1	.	-3	.	.	2	.	.
Cn1c(=O)c2cc(NC(=O)CCc3ccc4c(c3)OCO4)ccc2n1Cc1ccc(F)cc1	0	85*	5	.	31*	19	6	Mtb FBA inh conf=48*;GDH-TPI counter-2=21*
CC(=O)c1sc(NC(=O)c2c(F)cccc2F)nc1-c1ccccc1	0	-1	9	3	25*	21	-8
CC(=O)C1=CN(Cc2ccccc2)CCC1=O	i	1	6	.	-2	.	.
CCOc1ccc2nc(NC(=O)c3ccco3)sc2c1	i	-1	30	-2	31*	39*	14*
O=C(Nc1ccc(N2CCN(C(=O)c3ccccc3)CC2)c(Cl)c1)c1ccc(Br)o1	-1	3	4	5	33*	41*	24*
CC1=CC(C)CC(C)OC(=O)CC(c2ccc(O)cc2)NC(=O)C(Cc2c(Br)[nH]c3ccccc23)N(C)C(=O)C(C)NC(=O)C(C)C1 (centres undefined)	i	0	-1	.	32*	25*	11*
O=C(O)c1ccccc1Sc1ncnc2sc3c(c12)CCC3	-1	0	-2	2	45*	63*	-9
Cc1cccc(NC(=O)c2ccccc2OCC(=O)N2CCCC2)c1C	.	.	.	3	.	.	.
SMILES	Vc quorum ag	FBA Mtb inh	GDH-TPI counter-1	3CLpro inhibitor	PrPC TRFRET	PrPC confirm	LD9 tox	others
COc1ccc(Cn2c(N)c(C(=O)NCc3ccco3)c3nc4ccccc4nc32)cc1OC	0	3	18	5	-2	.	.
CCC(Oc1ccccc1)C(=O)Nc1ccc(S(=O)(=O)Nc2cc(C)on2)cc1 (centres undefined)	-1	5	-1	5	3	.	.
COC(=O)[C@H]1[C@@H](O)[C@@]2(O)c3c(OC)cc(OC)cc3O[C@@]2(c2ccc(OC)cc2)[C@@H]1c1ccc(F)cc1	.	.	.	.	83*	91*	20*
CN1C(=O)C2(c3ccccc31)c1c(oc3ccccc3c1=O)C(=O)N2CCCO (centres undefined)	0	0	2	-1	-4	.	.
COc1ccc2c(C)cc(SCc3c(C)noc3C)nc2c1	2	4	10	-1	67*	88*	-5
O=C(CSc1cccc2cccc(Cl)c12)NC1=NCCS1	i	3	-2	3	29*	45*	-4
NC(=O)Nc1ccc(C(=O)OCC(=O)Nc2ccc(Cl)cn2)cc1	0	-1	1	0	5	.	.
COC1OC2COC(c3ccccc3)OC2C2OC12 (centres undefined)	-8	2	8	.	-6	.	.
N#CC(=Cc1ccc(O)cc1)C(N)=C(C#N)C#N	0	10	37*	.	64*	7	-4
CC1=Nc2ccc(C)cc2/C1=C/c1c(N)n2oc(C)cc2nc1=O	i	0	9	0	46*!	16	-5
Cc1cc(N2CCCC2=O)cc(C)c1S(=O)(=O)NCCOc1ccc(C(C)(C)C)cc1	i	-1	8	5	32*	29*	8
COC(=O)c1ccc(C(=O)Nc2ccc3nc(-c4cccnc4)[nH]c3c2)cc1	0	-3	22	4	-3	.	.
Cc1ccccc1C(=O)NCC(=O)OCCOc1ccc(C(C)C)c(C)c1	-1	5	4	.	-1	.	.
Nc1c2c(nc3ccccc13)CCCC2	-4	-1	13	-1	3	.	.
COc1ccc(Br)cc1CNC(=O)c1ccc2c(c1)N(C)CCS2	1	50*	4	2	37*	51*	-1	Mtb FBA inh conf=+;GDH-TPI counter-2=152*
COc1ccc(-c2cncc3nccn23)cc1OC	0	6	10	.	-20	.	.
